These results are taken from PubChem BioAssay AID743255 (National Center for Advancing Translational Sciences (NCATS), 2014).

About 910 (0.23%) of roughly 390,000 compounds were called active. A call without a number means that no potency is given here. Inconclusive results (about 5%) are left out. The call rests on the fitted dose curve; in most records, active means well fitted inhibition curve with a large enough effect; inconclusive means small, poorly fitted or top-dose-only effect; inactive means no such curve, though single readings can be large or run the other way. The full list was thinned out, with actives kept by preference.
Potency means the concentration at half of the fitted maximal effect.

Chain of Ubiquitin carboxyl-terminal hydrolase 1 (Homo sapiens) (O94782 whole entry, looked up): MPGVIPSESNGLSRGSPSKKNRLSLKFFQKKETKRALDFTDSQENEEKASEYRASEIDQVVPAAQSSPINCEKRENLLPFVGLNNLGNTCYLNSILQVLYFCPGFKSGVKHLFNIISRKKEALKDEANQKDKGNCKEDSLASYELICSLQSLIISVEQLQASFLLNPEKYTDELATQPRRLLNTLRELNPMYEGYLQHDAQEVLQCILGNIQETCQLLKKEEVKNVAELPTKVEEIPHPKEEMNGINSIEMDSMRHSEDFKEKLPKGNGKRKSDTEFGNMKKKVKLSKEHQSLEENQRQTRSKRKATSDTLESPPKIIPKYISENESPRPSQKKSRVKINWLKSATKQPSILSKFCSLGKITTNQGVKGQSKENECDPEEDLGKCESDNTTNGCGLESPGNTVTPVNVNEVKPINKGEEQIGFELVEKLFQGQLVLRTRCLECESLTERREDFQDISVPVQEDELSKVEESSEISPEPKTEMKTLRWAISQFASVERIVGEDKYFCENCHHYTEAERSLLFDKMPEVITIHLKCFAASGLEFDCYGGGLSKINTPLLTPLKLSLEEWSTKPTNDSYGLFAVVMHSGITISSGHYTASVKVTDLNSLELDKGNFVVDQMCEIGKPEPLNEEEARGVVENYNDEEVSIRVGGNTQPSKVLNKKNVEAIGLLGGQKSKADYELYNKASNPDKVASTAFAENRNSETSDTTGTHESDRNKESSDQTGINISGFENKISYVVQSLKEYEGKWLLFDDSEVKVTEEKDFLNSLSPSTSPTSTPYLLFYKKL

The test deals with Ubiquitin carboxyl-terminal hydrolase 1 (Homo sapiens) (UniProt O94782). Briefly: Inhibitors of USP1/UAF1: Primary Screen. Further: nearly all actives have a fitted effect of over 60% in size. Particulars: recombinant USP1/UAF1, Ub-Rhodamine cleavage fluorescence; series mostly up to 57.1 µM. The text has this:
Deubiquitinating enzymes (DUBs) are a class of enzymes that can cleave isopeptide bond formed between the C-terminal carboxylate of ubiquitin and a lysine side-chain amino group on the target protein. Among them, ubiquitin specific proteases (USPs) constitute the largest DUB family. Human USPs are emerging as promising targets for pharmacological intervention because of their connection to a number of human diseases, including prostate, colon and breast cancer (1, 2), pediatric acute lymphoblastic leukemia (3), and familial cylindromatosis (4). The advantage of inhibiting USPs lies in the potential specificity of therapeutic intervention that can lead to better efficacy and reduce nonspecific side effects. In a collaboration between the University of Delaware and the NIH Chemical Genomics Center, a high-throughput screen assay was developed to screen for USP1/UAF1 inhibitors. This miniaturized assay has a fluorescent read-out and is used to screen the NIH Molecular Libraries Small Molecule Repository (MLSMR) in order to identify a small molecule that inhibits USP1. NIH Chemical Genomics Center [NCGC] NIH Molecular Libraries Probe Centers Network [MLPCN] MLPCN Grant: DA030552 Assay Submitter (PI): Zhihao Zhuang, University of Delaware 1. Priolo, C., et al. (2006) The isopeptidase USP2a protects human prostate cancer from apoptosis. Cancer Res 66, 8625-8632 2. Popov, N., et al. (2007) The ubiquitin-specific protease USP28 is required for MYC stability. Nat Cell Biol 9, 765-774 3. De Pitta, C., et al. (2005) A leukemia-enriched cDNA microarray platform identifies new transcripts with relevance to the biology of pediatric acute lymphoblastic leukemia. Haematologica 90, 890-898 4. Kovalenko, A., et al. (2003) The tumour suppressor CYLD negatively regulates NF-kappaB signalling by deubiquitination. Nature 424, 801-805
3 microliters of reagents (buffer in columns 3 and 4 as negative control and 1nM USP1/UAF1 complex in columns 1, 2, and 5-48) are dispensed into Greiner black solid bottom 1536-well assay plates. Compounds are then transferred via Kalypsys pin tool equipped with 1536-pin array (10nl slotted pins, V&P Scientific, San Diego, CA). Following an incubation step of 15 min at room temperature, 1ul of Ub-Rho substrate (150nM final concentration) is added to initiate the reaction. The plates are immediately centrifuged at 1000 rpm for 15 seconds, and subsequently transferred to a ViewLux high-throughput CCD imager (PerkinElmer) wherein kinetic measurements of fluorescence are acquired using 480 nm excitation/540 nm emission filter set (6 reads every 60 seconds, see Table 1). All reagents are diluted in an assay buffer consisting of 50mM HEPES (pH 7.8), 0.5mM EDTA, 0.1 mg/ml BSA, 1mM TCEP, and 0.01% Tween-20.
As for `COC(=O)C1=C(c2ccccc2)C[C@@H]2CC[C@H]1N2C(=O)NCc1ccco1`, the Potency entry was “inactive”.

On to `Cc1ncoc1C(=O)NCC1=C(c2cccc3ccccc23)C[C@@H]2CC[C@H]1N2Cc1ccco1`, for which the Potency entry was “inactive”.

Regarding `O=C1NC(=O)N(c2ccccc2)C(=O)/C1=C/c1ccc([N+](=O)[O-])s1`, the Potency is 28.2 µM (active).

`O=C1C2CCN(CC2)C1(CO)CO`: the Potency result was “inactive”.

In the case of `Cc1ccc(OC(=O)N(C)C[C@@H]2OCc3cnnn3CCCC(=O)N([C@H](C)CO)C[C@@H]2C)cc1`, the Potency result was “inactive”.

Take `COc1cccc(N2C(=O)NC(=O)/C(=C\c3cn(C)c4ccccc34)C2=O)c1`: the Potency is 11.2 µM (active).

As for `CN(C)CC1Oc2ccccc2OC1(O)c1ccccc1` (stereo not given), the Potency result was “inactive”.

As to `CC(=O)C1(O)CCC2C3CCC4=C(Cl)C(=O)CCC4(C)C3CCC21C` (stereo not given), the Potency result was “inactive”.

With `Cc1ccc(-n2c(/C=C/c3cccc(C(F)(F)F)c3)nc3ccccc3c2=O)cc1`, the Potency entry was “inactive”.

Regarding `Cc1c(C(=O)O)cccc1-n1c(C)cc(/C=C2\C(=O)NC(=O)N(c3ccc4c(c3)OCO4)C2=O)c1C`, the Potency result was “inactive”.

As for `Cn1cc(/C=C/c2nc3ccccc3c(=O)n2-c2ccccc2)c2ccccc21`, the Potency result is “inactive”.

As to `COc1cc(Cn2c(N)c(C(=O)NCc3ccco3)c3nc4ccccc4nc32)cc(OC)c1OC`, the Potency is 22.4 µM (active).

As for `COC(=O)C1=C(c2ccc(OCc3ccccc3)cc2)C[C@@H]2CC[C@H]1N2C(=O)NCc1cccc(F)c1`, the Potency entry is “inactive”.

For the molecule `C[N+](C)(C)CCOP(=O)([O-])OC[C@H](O)CO`, the Potency result was “inactive”.

With `COc1cc(C2c3cc4c(cc3C(O)C3COC(=O)C23)OCO4)cc(OC)c1OC` (stereo not given), the Potency entry is “inactive”.
